Active and inactive are the calls of the source. How the source made its calls: active means hit-call score of the fitted dose curve at least 0.9, where 1 is the maximum; inactive means score below 0.9.
How the values were obtained:
Conditions in all cases: mRNA level, 48 h; actives raise or lower the signal
[1] = read-out: ATP-citrate lyase (ACLY), ACLY (gene 47); experiment: LTEA_HepaRG_ACLY: Life Technologies and Expression Analysis (LTEA) Assay for ATP-citrate lyase (ACLY) using HepaRG (AID 2283466)
Method in brief: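 ACLY mRNA quantified by qRT-PCR on Fluidigm arrays against three housekeeping genes, after 48 h chemical treatment of HepaRG cells (top concentration 100 uM, half-log steps, 0.5% DMSO vehicle). Up- or down-regulation fitted relative to DMSO.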

[2] = read-out: Peroxisomal acyl-coenzyme A oxidase 1 (ACOX1) gene, ACOX1 (gene 51); experiment: LTEA_HepaRG_ACOX1: Life Technologies and Expression Analysis (LTEA) Assay for Peroxisomal acyl-coenzyme A oxidase 1 (ACOX1) gene using HepaRG (AID 2283467)
Method in brief: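 ACOX1 transcript levels were quantified by TaqMan qRT-PCR against three housekeeping genes after 48 h chemical exposure of differentiated human HepaRG cells. Exposure used eight half-log steps topping at 100 uM, 0.5% DMSO vehicle, in duplicate. Bidirectional curve fits were made relative to DMSO.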

[3] = read-out: Alkaline Phosphatase, Placental (ALPP) gene, ALPP (gene 250); experiment: LTEA_HepaRG_ALPP: Life Technologies and Expression Analysis (LTEA) Assay for Alkaline Phosphatase, Placental (ALPP) gene using HepaRG (AID 2283468);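 on AC50: differentiated human HepaRG liver cells in serum-free induction medium; ALPP transcript by TaqMan qRT-PCR normalized to ACTB GAPDH and POLR2A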
Method in brief: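 Using human liver HepaRG cells, chemicals are tested in duplicate over 48 h at half-log concentrations topping at 100 uM; phenobarbital 1 mM serves as induction control. ALPP mRNA change by qRT-PCR, bidirectional fit against vehicle.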

[4] = read-out: Bcl-2 (BAD) gene, BAD (gene 572); experiment: LTEA_HepaRG_BAD: Life Technologies and Expression Analysis (LTEA) Assay for Bcl-2 (BAD) gene using HepaRG (AID 2283469)
Method in brief: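 Read-out: qRT-PCR of BAD mRNA, normalized to three housekeeping genes. Human HepaRG cultures got 48 h chemical exposure in 0.5% DMSO, duplicate eight-point half-log series topping at 100 uM. Gain or loss of signal fitted versus DMSO vehicle.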

[5] = read-out: adenosine kinase (ADK) gene, ADK (gene 132); experiment: LTEA_HepaRG_ADK: Life Technologies and Expression Analysis (LTEA) Assay for adenosine kinase (ADK) gene using HepaRG (AID 2283471)
Method in brief: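 HepaRG (human liver), 48 h chemical exposure, 8-pt half-log series, top 100 uM, 0.5% DMSO vehicle. Readout: ADK mRNA by qRT-PCR vs housekeeping genes; bidirectional curve fit relative to DMSO baseline.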

[6] = read-out: Alpha-fetoprotein (AFP) gene, AFP (gene 174); experiment: LTEA_HepaRG_AFP: Life Technologies and Expression Analysis (LTEA) Assay for Alpha-fetoprotein (AFP) gene using HepaRG (AID 2283472);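 on AC50: AFP transcript by TaqMan qRT-PCR normalized to ACTB GAPDH and POLR2A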
Method in brief: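 Chemicals were tested on differentiated HepaRG cells for 48 hours at eight concentrations up to 100 uM, with 0.5% DMSO as vehicle. AFP expression was then quantified by qRT-PCR and analyzed for gain or loss relative to DMSO.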

BCL2L11 (gene 10018) = experiment: LTEA_HepaRG_BCL2L11: Life Technologies and Expression Analysis (LTEA) Assay for Bcl-2 (BCL2L11) gene using HepaRG (AID 2283473)
Method in brief: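 Human hepatic HepaRG cultures are treated 48 h with test chemicals (maximum 100 uM, 0.5% DMSO vehicle). Expression of BCL2L11 is measured by qRT-PCR against ACTB, GAPDH and POLR2A, with activity in either direction scored relative to vehicle.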

[7] = read-out: Apolipoprotein A-V (APOA5) gene, APOA5 (gene 116519); experiment: LTEA_HepaRG_APOA5: Life Technologies and Expression Analysis (LTEA) Assay for Apolipoprotein A-V (APOA5) gene using HepaRG (AID 2283474)
Method in brief: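 Concentration-response of APOA5 expression in HepaRG: eight half-log doses to 100 uM, 48 h, qRT-PCR normalized to ACTB/GAPDH/POLR2A, bidirectional fitting with 0.5% DMSO as baseline.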

[8] = read-out: Apoptosis regulator Bcl-2 (Homo sapiens) (UniProt P10415); experiment: LTEA_HepaRG_BCL2: Life Technologies and Expression Analysis (LTEA) Assay for Bcl-2 gene using HepaRG (AID 2283475);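 further: BCL2 transcript by TaqMan qRT-PCR normalised to ACTB GAPDH and POLR2A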
Method in brief: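 Plated human HepaRG cells are exposed to test chemicals for 48 h across eight concentrations from 100 uM downward in half-log steps (0.5% DMSO). BCL2 expression is then measured by qRT-PCR with housekeeping normalisation and fitted bidirectionally against vehicle.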

Measured: AC50

Chain of Apoptosis regulator Bcl-2 (Homo sapiens) (P10415 whole entry, looked up): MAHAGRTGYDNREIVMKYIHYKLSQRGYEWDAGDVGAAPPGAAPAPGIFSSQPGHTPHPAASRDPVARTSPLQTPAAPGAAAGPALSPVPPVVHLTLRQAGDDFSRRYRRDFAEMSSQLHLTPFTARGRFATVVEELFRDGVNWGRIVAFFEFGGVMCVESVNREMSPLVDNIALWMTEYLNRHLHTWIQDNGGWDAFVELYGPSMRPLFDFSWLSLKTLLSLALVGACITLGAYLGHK

CCCOCC(=Nc1ccc(Cl)cc1C(F)(F)F)n1ccnc1
inactive: [4] | BCL2L11 (gene 10018) | [7] | [8]
active: [1] 88.6 µM | [2] 72.2 µM | [3] 15.8 µM | [5] 78.5 µM | [6] 15.8 µM

CC[C@H](C)[C@H]1O[C@]2(C=C[C@@H]1C)C[C@@H]1C[C@@H](C/C=C(\C)[C@@H](O[C@H]3C[C@H](OC)[C@@H](O[C@H]4C[C@H](OC)[C@@H](NC)[C@H](C)O4)[C@H](C)O3)[C@@H](C)/C=C/C=C3\CO[C@@H]4[C@H](O)C(C)=C[C@@H](C(=O)O1)[C@]34O)O2
active: [2] 13 µM | [3] 11.9 µM | [5] 50 µM | [6] 87.7 µM | BCL2L11 (gene 10018) 12.5 µM
inactive: [1] | [4] | [7] | [8]

Cc1ccn2nc(S(=O)(=O)Nc3c(F)cccc3F)nc2n1
inactive: all assays above

CSC1=N[C@@](C)(c2ccccc2)C(=O)N1Nc1ccccc1
inactive: [1] | [4] | [5]
active: [2] 27.3 µM | [3] 13.3 µM | [6] 35.2 µM | BCL2L11 (gene 10018) 12.6 µM | [7] 33.8 µM | [8] 30.2 µM

COP(=O)(OC)SCn1c(=O)oc2cc(Cl)cnc21
active: BCL2L11 (gene 10018) 50 µM | [7] 0.282 µM | [8] 50 µM
inactive: all other assays above

CCC(=O)Nc1ccc(Cl)c(Cl)c1
active: [3] 50 µM
inactive: all other assays above

COP(=O)(OC)OC(Br)C(Cl)(Cl)Br (stereo unspecified)
not listed: BCL2L11 (gene 10018)
inactive: all other assays above

CC(C)[C@H](C(=O)O[C@H](C#N)c1cccc(Oc2ccccc2)c1)c1ccc(Cl)cc1
active: [6] 24.7 µM
inactive: all other assays above

CC1(C(=O)Nc2ccc(O)c(Cl)c2Cl)CCCCC1
inactive: all assays above

Nc1c(Cl)cc([N+](=O)[O-])cc1Cl
active: [2] 22.8 µM | [3] 50 µM | [5] 64.1 µM | [6] 39.3 µM | BCL2L11 (gene 10018) 50 µM | [7] 68.5 µM | [8] 50 µM
inactive: [1] | [4]

CCOP(=O)(SC(C)CC)N1CCSC1=O (stereo unspecified)
inactive: all assays above

CC1=NNC(=O)N(/N=C/c2cccnc2)C1
inactive: all assays above

CCc1cnc(C2=NC(C)(C(C)C)C(=O)N2)c(C(=O)O)c1 (stereo unspecified)
inactive: all assays above

CNC(=O)ON=C(C)SC
inactive: all assays above

CC(C)=CC1C(C(=O)OCN2C(=O)C3=C(CCCC3)C2=O)C1(C)C (stereo unspecified)
inactive: all assays above

CCOC(=O)CC(SP(=O)(OC)OC)C(=O)OCC (stereo unspecified)
inactive: all assays above

CSc1nnc(C(C)(C)C)c(=O)n1N
inactive: all assays above

CNC(=O)ON=C(SC)C(=O)N(C)C
inactive: all assays above

From PubChem BioAssay (EPA / NIEHS)
